# PubChem BioAssay AID651814 (National Center for Advancing Translational Sciences (NCATS), 2012)
# About 590 (28%) of roughly 2,100 compounds were called active. About 42% were inconclusive and are not listed. The list shows a part of the results. Unmarked numbers belong to inactive results. Calls follow the shape of the dose curve; as a rule, active = well fitted inhibition curve with a large enough effect; inconclusive = small, poorly fitted or top-dose-only effect; inactive = flat fitted curve, though single readings scatter.
# Target: DNA dC->dU-editing enzyme APOBEC-3F (Homo sapiens) (UniProt Q8IUX4)
# Sequence (Q8IUX4 whole entry, looked up): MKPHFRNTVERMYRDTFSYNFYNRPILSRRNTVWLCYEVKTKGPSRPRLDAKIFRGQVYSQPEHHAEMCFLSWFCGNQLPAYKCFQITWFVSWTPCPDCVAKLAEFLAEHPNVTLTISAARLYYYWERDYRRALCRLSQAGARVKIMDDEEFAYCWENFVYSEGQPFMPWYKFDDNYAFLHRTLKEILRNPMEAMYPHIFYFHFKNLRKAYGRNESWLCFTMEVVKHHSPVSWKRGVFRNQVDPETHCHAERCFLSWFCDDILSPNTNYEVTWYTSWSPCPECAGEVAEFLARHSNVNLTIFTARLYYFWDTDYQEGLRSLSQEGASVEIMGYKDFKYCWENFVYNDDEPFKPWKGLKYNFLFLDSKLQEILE
# Assay: qHTS for inhibitors of Vif-A3F interactions: Cherry picks; also: nearly all actives have a fitted effect of over 70% in size;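 as to max response: % of control where 0% means no effect; active compounds raise eYFP fluorescence by blocking Vif-driven A3F loss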
# Conditions: HeLa A3F-eYFP + Vif (tagged APOBEC3F with the HIV-1 protein that degrades it), eYFP fluorescence, 24 h
# How it was run: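 HeLa cells stably expressing A3F-eYFP plus Vif, cultured overnight, then exposed to compounds at several concentrations for 24 h at 37 deg C. Reduced Vif-driven degradation read as rising eYFP fluorescence (488 nm ex/500-530 nm em) by laser-scanning cytometry; MG132 as positive control.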
# Potency is read from the fitted curve at half-maximal effect.
SMILES,Potency,max response [%]
ClCC1NCC(c2ccccc2Cl)c2c1[nH]c1ccccc21 (configuration not stated),–,-5.81
N#Cc1cccc(NC(=O)CSc2ccc3c4c(cccc24)C(=O)c2ccccc2-3)c1,2.31 µM (active),–
CO/N=C/c1ccc(OC)c(Oc2nc(OC)cc(OC)n2)c1,–,-21.4
CN1C2=CC=CC=CC2=[N+](C)C12C([N+](=O)[O-])=CC(=[N+]([O-])[O-])C=C2[N+](=O)[O-] (configuration not stated),–,-0.344
CC(C)CN(CC(C)C)c1ccc(/C=C/c2ccnc3ccccc23)cc1,20.6 µM (active),–
CSc1nc(N)c(C#N)c(-c2ccccc2Cl)c1C#N,–,-19.1
CN(C)c1ccc(/C=C2\Cc3ccccc3C2=O)cc1,5.17 µM (active),–
COc1ccc(C(=O)Nc2cc(C(C)=O)c(/C=C/N(C)C)oc2=O)cc1,11.2 µM (active),–
CCCOc1ccccc1C1CC(=O)Nc2cc3c(cc21)OCO3 (configuration not stated),–,-14.8
CCOc1ccc(CCNC(=O)c2ccc(Cn3c(=O)c4cccn4c4cccnc43)cc2)cc1,16.4 µM (active),–
Cc1oc(C)c2c(=O)ccc3c(c12)OC(N)=C(C#N)C3c1ccc(F)cc1 (configuration not stated),–,1.74
Cc1nnc(SCC(=O)NCc2ccccc2F)c2nn(-c3ccc(Cl)cc3)c(C)c12,16.4 µM (active),–
Cc1c2ccccc2nc2c(F)c(NC(C)C)c(F)c(F)c12,6.51 µM (active),–
CC(=O)Nc1ccc(S(=O)(=O)Nc2nc3ccccc3nc2Nc2ccc(N)cc2)cc1,–,-0.838
C[n+]1cc(C(=O)N2CCCCC2)ccc1/C=C/c1c[nH]c2ccccc12,14 µM (active),–
O=S(=O)(Nc1nc2ccccc2nc1N1CCN(c2ccccn2)CC1)c1ccc(Cl)cc1,18.4 µM (active),–
Cc1ccc(N=C2NC(=O)CC(C(=O)Nc3ccc4c(c3)OCO4)S2)cc1 (configuration not stated),–,-22.7
CN(C)c1ccc(/C=C/c2cc[n+](C)cc2)cc1,15.8 µM (active),–
CCCN(C(=O)CSc1n[nH]c(-c2ccc(OC)cc2)n1)c1c(N)n(Cc2ccccc2)c(=O)[nH]c1=O,–,-13.7

SMILES,Potency,max response [%]
COc1ccc(-n2cc3c(-c4cccc(Br)c4)nnc(C)c3n2)cc1,–,-1.46
O=C(/C=C/c1ccco1)NC(=S)Nc1ccc(N2CCCC2)cc1,–,-28
Cc1ccc(S(=O)(=O)N2CCCCC2)cc1NC(=O)Cn1ncc(Cl)c(Cl)c1=O,–,-13.3
CC1(C)Cc2ccccc2C2CC(O)C(=O)N21 (configuration not stated),–,-21.2
CCOC(=O)c1c(-c2ccc(OC)cc2)csc1/N=C/C1C(=O)CCCC1=O,–,-2.18
CC(C)(C)C(=O)c1sc2nc(-c3cccs3)cc(C(F)(F)F)c2c1N,1.03 µM (active),–
COc1ccc(CCNC(=O)CC2(CC3=NS(=O)(=O)c4ccccc4N3)CCCC2)cc1OC,–,-0.97
CC(NC(=O)c1ccc(Nc2nc3ccccc3n3nnnc23)cc1)c1ccccc1 (configuration not stated),16.4 µM (active),–
C/C(=N\NC(=O)C(C)n1nc(C)c([N+](=O)[O-])c1C)c1ccccc1O (configuration not stated),–,0.94
O=C1OC(/C(=C\Nc2cc(Cl)ccc2O)[N+](=O)[O-])c2ccccc21 (configuration not stated),–,-13.5
CN(C)CCNc1ccc2ncn3c4ccc(O)cc4c(=O)c1c23,20.6 µM (active),–
CCCCCCn1c(=O)[nH]c2nc3cc(N)ccc3nc2c1=O,–,-0.0141
COc1cc(C=C2C(=O)c3ccccc3C2=O)cc(OC)c1OC,–,-7.21
CCN(CC)c1ccc(/C=C/c2ccnc3ccccc23)cc1,6.51 µM (active),–
CCc1ccc2nc(SCC(=O)N3CC(=O)Nc4ccccc43)c(C#N)cc2c1,15.8 µM (active),–
O=c1[nH]c2ccccc2nc1/C=C/c1ccc(F)cc1,14 µM (active),–
Cc1ccc2c(c1)sc(-c1ccc(N(C)C)cc1)[n+]2C,18.4 µM (active),–
CCOc1ccc(NC(=O)Cn2c(=O)n(Cc3ccc(C(=O)NCc4ccc(C)cc4)cc3)c(=O)c3ccccc32)cc1,11.6 µM (active),–
CCN(CC)C(=O)CSC(Nc1cccc(F)c1)=C(C#N)C#N,–,-4.73

SMILES,Potency,max response [%]
O=C(/C=C/c1ccccc1)Nc1ncn[nH]1,–,-21.2
Cc1cc(/C=C2\SC(=S)N(Cc3ccco3)C2=O)c(C)n1-c1cccnc1,20.6 µM (active),–
CN(C)S(=O)(=O)c1ccc2c(c1)/C(=C/c1cc3c([nH]1)CCCC3)C(=O)N2,2.23 µM (active),–
O=C1/C(=C\c2ccc(O)c(O)c2)SC(=S)N1Cc1ccccc1,–,-22.4
Cn1cc(/C=C2\SC(=O)N(c3ccccc3)C2=O)c2ccccc21,–,-28.8
CCOC(=O)c1c(Nc2ccc(Cl)cc2)sc(/C=C2\C=Nc3ccccc32)c1O,14.6 µM (active),–
CN(C)S(=O)(=O)c1ccc(N2CCCC2)c(C(=O)N2CCN(S(=O)(=O)c3ccc(F)c(F)c3)CC2)c1,–,3.41
COC(=O)c1sccc1S(=O)(=O)N(CC(=O)Nc1cc(F)ccc1F)c1ccc(C)c(C)c1,–,4.72
CCc1ccc(N=Nc2ccc(O)c3[nH]cnc23)cc1,13 µM (active),–
Cc1ccc2nc(/C(C#N)=C/c3ccc(-c4cccc(Cl)c4)o3)[nH]c2c1,4.61 µM (active),–
S=c1[nH]cnc2sc(-c3ccccc3)cc12,–,-2.16
CN(C)C=Nc1c(Br)cc(Br)c2nonc12,14.6 µM (active),–
Cc1ccc(C(=O)Nc2sc(Cc3ccc4c(c3)OCO4)c(C)c2C(N)=O)cc1,6.51 µM (active),–
O=C1/C(=C\c2cc([N+](=O)[O-])ccc2O)SC(=S)N1Cc1ccc(Cl)cc1,20.6 µM (active),–
CC(C)n1c(O)c(N=Nc2ccc(Cl)nn2)c2ccccc21,20.6 µM (active),–
COC(=O)c1ccc(NC(=O)CC2Nc3cc(C)c(C)cc3NC2=O)cc1 (configuration not stated),6.51 µM (active),–
CCOC(=O)c1c(C)sc(-c2c(-c3ccccc3)[nH]c3[nH]c(=O)[nH]c(=O)c23)c1O,–,-22.6
CCN1C(=O)/C(=C/C=C2\N(CC)c3cc(S(=O)(=O)N(C)C)ccc3N2c2ccccc2)SC1=S,–,-29.7
Cc1ccc2nc(-c3ccccn3)c(Nc3ccccc3C)n2c1,–,-2.29
